Active and inactive are the calls of the source.
How the values were obtained:
[1] = test system: Plasmodium falciparum Sir2 (PF13_0152, Sir2A); assay: pfSir2 binders on small-molecule microarrays, primary screen, biochemical, small-molecule microarray, 635 nm fluorescence (AID 1098); settings: small-molecule microarray binding, fluorescence 635 nm; higher = more signal;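 also: score merges spot fluorescence intensity with its signal-to-noise ratio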
[2] = small-molecule microarray binders of probe aDKK1, primary screen, biochemical, biotinylated probe, 635/667 nm fluorescence (AID 1099); settings: higher = more signal;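 also: score merges 667nm spot fluorescence with signal to noise across triplicate slides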
[3] = small-molecule microarray binders of probe aCHRDL2, primary screen, biochemical, biotinylated probe, 635/667 nm fluorescence (AID 1100); settings: higher = more signal
[4] = splicing luciferase reporter signal modulators, primary screen, spliceosome inhibition project, cell-based, HEK293, splice +/- reporter (AID 1101); settings: luminescence, 24 h, higher = more signal, called active from +8 up or from −8 down;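 also: HEK293 cells carrying a splicing-competent luciferase reporter gene; test concentration not given here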
[5] = biological target: Fibroblast growth factor 10 (Homo sapiens) (UniProt O15520); assay: FGF10 binders on small-molecule microarrays, primary screen, biochemical, small-molecule microarray, 635 nm fluorescence (AID 1102); settings: FGF10 binding, fluorescence 635 nm, higher = more signal
[6] = test system: glycogen synthase kinase-3 (GSK3A per assay name; protocol says GSK3B); assay: GSK3 binders on small-molecule microarrays, primary screen, biochemical, small-molecule microarray, 635 nm fluorescence, GSK3A (AID 1103); settings: small-molecule microarray binding, fluorescence 635 nm; higher = more signal; also: the record names both GSK3A and GSK3B
[7] = biological target: Epidermal growth factor receptor (Homo sapiens) (UniProt P00533); assay: EGFR binders on small-molecule microarrays, primary screen, biochemical, small-molecule microarray, 635 nm fluorescence (AID 1104); settings: EGFR binding, higher = more signal;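 also: score merges 667 nm emission intensity with spot signal to noise over triplicate slides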
[8] = biological target: Follistatin-related protein 3 (Homo sapiens) (UniProt O95633); assay: FSTL3 binders on small-molecule microarrays, primary screen, biochemical, small-molecule microarray, 635 nm fluorescence (AID 1105); settings: FSTL3 binding, higher = more signal;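 also: score merges emission near 667 nm and signal to noise per printed spot across three slides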
[9] = biological target: Dickkopf-related protein 1 (Homo sapiens) (UniProt O94907); assay: DKK1 binders on small-molecule microarrays, primary screen, biochemical, small-molecule microarray, 635 nm fluorescence scan (AID 1106); settings: DKK1 binding, higher = more signal;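 also: score merges emission near 667 nm with signal to noise over three replicate slides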
[10] = test system: Inhibin beta A chain (activin A); assay: INHBA (activin A) binders on microarrays, primary screen, biochemical, small-molecule microarray, 635 nm fluorescence scan (AID 1107); settings: small-molecule microarray binding, higher = more signal;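 also: mouse activin A protein probed at 4.33 µg/mL on printed slides; score merges bound-protein fluorescence near 667 nm with spot signal-to-noise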
[11] = test system: Human papillomavirus type 1a protein E7 (residues 44-93); assay: HPV1a E7 fragment binders on microarrays, primary screen, biochemical, small-molecule microarray, residues 44-93, 635 nm fluorescence (AID 1108); settings: small-molecule microarray binding, fluorescence 635 nm; higher = more signal;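 also: E7 fragment applied at 1 µg/mL in TBST for 1 h at 4 C; score combines spot fluorescence with its signal to noise ratio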
[12] = modulators of HCV replicon luciferase signal, primary screen, HCV replication inhibitor project, Huh7 cells, luciferase reporter (AID 1109); settings: 48 h, higher = more signal;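 also: huh7 hepatoma cells harbouring a luciferase neomycin HCV replicon reporter; luciferase luminescence as measure of HCV replicon replication; test concentration not given here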
[13] = biological target: Left-right determination factor 2 (Homo sapiens) (UniProt O00292); assay: LEFTY2 binders on small-molecule microarrays, primary screen, biochemical, small-molecule microarray, 635 nm fluorescence scan (AID 1110); settings: LEFTY2 binding, higher = more signal
[14] = biological target: Calmodulin-1 (Homo sapiens) (UniProt P0DP23); assay: CALM1 binders on microarrays, EGTA buffer, profiling panel, biochemical, small-molecule microarray, Cy5-labelled CALM1 (AID 1111); settings: Cy5-CALM1 binding fluorescence, higher = more signal;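 also: labelled calmodulin applied in Tris saline Tween buffer holding calcium plus EGTA and DTT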
[15] = biological target: Calmodulin-1 (Homo sapiens) (UniProt P0DP23); assay: calcium-bound CALM1 binders on microarrays, profiling panel, artefact control for SMM control-protein annotation, biochemical, small-molecule microarray, Cy5-labelled CALM1, plus calcium (AID 1112); settings: Cy5-CALM1 binding fluorescence, higher = more signal;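 also: score merges spot fluorescence with signal to noise from triplicate slides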
[16] = small-molecule microarray binders of probe aWnt5a, primary screen, biochemical, biotinylated probe, 635/667 nm fluorescence (AID 1113); settings: higher = more signal;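 also: score merges 667 nm fluorescence intensity with signal-to-noise per printed feature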
[17] = small-molecule microarray binders of probe aShh, primary screen, biochemical, biotinylated probe, 635/667 nm fluorescence (AID 1114); settings: higher = more signal;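 also: probe is biotin-labelled aShh protein from a stem cell growth factor screen; measures binding of labelled protein to compounds printed on the slide; score merges feature fluorescence at 667 nm with signal-to-noise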
[18] = small-molecule microarray binders of probe aNog, primary screen, biochemical, biotinylated probe, 635/667 nm fluorescence (AID 1115); settings: higher = more signal;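 also: probe is biotinylated aNog protein used at 0.15 µg/mL for 1 h at 4 C; z-score combines 667 nm fluorescence of each spot with its signal to noise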
[19] = biological target: Torsin-1A-interacting protein 1 (Homo sapiens) (UniProt Q5JTV8); assay: LAP1 binders from COS7 cell lysate, primary screen, small-molecule microarray, 635/667 nm fluorescence (AID 1116); settings: COS7-hLAP1 lysate binding, 635 nm fluorescence, higher = more signal
[20] = biological target: Alpha-bungarotoxin (Bungarus multicinctus) (UniProt P60615); assay: alpha-bungarotoxin binders on microarray, profiling panel, artefact control for SMM control protein annotation, biochemical, small-molecule microarray, Alexa647 label, 635/667 nm fluorescence (AID 1117); settings: alpha-BTX-A647 binding fluorescence, higher = more signal
Chain of Alpha-bungarotoxin (Bungarus multicinctus) (P60615 whole entry, looked up): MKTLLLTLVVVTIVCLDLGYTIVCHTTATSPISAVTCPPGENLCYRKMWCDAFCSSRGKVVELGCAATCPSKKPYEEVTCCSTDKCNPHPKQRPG

Chain of Left-right determination factor 2 (Homo sapiens) (O00292 whole entry, looked up): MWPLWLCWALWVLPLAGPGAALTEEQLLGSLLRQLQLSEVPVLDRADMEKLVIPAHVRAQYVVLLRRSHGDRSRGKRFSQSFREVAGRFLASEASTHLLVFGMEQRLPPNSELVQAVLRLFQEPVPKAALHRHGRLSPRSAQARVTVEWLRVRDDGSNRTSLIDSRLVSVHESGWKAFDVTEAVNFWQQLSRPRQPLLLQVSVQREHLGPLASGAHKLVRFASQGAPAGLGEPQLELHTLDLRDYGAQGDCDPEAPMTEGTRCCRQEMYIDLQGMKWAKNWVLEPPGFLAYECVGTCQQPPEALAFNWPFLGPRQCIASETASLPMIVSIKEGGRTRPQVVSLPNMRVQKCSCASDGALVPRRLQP
Chain of Fibroblast growth factor 10 (Homo sapiens) (O15520 whole entry, looked up): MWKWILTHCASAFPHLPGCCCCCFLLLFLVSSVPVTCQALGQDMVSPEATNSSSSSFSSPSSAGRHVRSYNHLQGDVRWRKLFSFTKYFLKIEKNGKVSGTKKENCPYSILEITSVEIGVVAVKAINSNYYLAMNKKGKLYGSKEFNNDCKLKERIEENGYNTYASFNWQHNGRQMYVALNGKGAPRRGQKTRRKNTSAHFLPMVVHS
Chain of Dickkopf-related protein 1 (Homo sapiens) (O94907 whole entry, looked up): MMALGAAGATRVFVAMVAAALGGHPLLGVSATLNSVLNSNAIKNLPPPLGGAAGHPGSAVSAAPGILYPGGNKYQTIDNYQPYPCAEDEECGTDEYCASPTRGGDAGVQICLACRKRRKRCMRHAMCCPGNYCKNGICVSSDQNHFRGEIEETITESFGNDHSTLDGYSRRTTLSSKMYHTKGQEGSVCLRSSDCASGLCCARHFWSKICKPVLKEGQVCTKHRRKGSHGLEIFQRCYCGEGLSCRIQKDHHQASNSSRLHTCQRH
Chain of Epidermal growth factor receptor (Homo sapiens) (P00533 whole entry, looked up): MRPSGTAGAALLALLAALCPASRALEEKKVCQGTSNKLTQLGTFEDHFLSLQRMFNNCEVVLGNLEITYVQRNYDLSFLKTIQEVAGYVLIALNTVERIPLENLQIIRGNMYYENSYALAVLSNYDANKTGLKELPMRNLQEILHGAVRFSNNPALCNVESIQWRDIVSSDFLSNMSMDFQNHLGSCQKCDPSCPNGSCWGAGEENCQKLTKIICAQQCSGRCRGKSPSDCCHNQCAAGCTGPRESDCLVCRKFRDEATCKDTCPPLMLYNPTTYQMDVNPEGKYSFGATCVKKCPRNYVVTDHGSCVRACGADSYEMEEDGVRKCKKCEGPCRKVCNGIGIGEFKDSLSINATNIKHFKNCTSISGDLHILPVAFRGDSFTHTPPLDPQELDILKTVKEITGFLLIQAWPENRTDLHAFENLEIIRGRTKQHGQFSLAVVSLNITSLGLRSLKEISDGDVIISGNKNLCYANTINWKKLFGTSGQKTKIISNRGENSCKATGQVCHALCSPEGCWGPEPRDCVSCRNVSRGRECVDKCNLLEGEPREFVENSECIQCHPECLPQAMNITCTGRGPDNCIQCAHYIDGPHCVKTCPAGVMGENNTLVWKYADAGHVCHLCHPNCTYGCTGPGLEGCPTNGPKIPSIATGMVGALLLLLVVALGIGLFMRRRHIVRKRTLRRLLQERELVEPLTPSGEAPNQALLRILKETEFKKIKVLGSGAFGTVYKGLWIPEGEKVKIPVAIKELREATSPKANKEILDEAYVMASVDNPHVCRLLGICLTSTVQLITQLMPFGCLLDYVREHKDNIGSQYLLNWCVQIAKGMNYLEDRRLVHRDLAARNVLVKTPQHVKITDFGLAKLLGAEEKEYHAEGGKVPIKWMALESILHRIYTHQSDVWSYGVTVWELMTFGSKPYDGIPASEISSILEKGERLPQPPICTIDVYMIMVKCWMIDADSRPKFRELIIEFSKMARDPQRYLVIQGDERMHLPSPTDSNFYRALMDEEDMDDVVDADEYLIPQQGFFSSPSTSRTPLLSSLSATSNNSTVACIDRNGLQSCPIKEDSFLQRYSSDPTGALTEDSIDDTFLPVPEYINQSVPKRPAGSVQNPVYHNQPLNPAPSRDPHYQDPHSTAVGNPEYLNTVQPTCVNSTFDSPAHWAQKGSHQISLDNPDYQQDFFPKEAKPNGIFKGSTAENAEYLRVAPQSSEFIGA
Chain of Torsin-1A-interacting protein 1 (Homo sapiens) (Q5JTV8 whole entry, looked up): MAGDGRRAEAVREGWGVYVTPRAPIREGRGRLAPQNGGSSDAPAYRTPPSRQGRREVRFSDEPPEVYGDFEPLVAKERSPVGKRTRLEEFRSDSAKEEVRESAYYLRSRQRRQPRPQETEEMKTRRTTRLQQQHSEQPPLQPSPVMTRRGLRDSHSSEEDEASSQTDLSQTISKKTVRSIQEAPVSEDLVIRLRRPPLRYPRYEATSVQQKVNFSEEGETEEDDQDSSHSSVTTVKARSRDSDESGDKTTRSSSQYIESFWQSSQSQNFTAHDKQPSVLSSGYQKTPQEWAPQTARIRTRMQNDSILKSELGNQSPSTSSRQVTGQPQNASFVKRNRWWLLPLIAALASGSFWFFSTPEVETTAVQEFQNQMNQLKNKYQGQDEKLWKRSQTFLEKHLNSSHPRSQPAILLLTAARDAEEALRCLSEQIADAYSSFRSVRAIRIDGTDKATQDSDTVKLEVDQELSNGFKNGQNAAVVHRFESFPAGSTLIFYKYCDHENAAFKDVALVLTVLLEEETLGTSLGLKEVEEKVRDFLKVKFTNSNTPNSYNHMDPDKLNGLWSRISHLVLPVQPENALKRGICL
Chain of Follistatin-related protein 3 (Homo sapiens) (O95633 whole entry, looked up): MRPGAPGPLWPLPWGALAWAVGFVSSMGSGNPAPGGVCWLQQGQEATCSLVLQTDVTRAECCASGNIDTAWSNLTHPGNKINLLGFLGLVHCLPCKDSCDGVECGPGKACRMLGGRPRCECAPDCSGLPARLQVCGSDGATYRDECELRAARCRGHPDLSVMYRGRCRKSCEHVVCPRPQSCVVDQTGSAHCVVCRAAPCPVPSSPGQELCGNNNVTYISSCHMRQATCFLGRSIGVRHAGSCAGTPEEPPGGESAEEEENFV

SMILES	composite z-score [1]	composite z-score [2]	composite z-score [3]	z-score [4]	composite z-score [5]	composite z-score [6]	composite z-score [7]	composite z-score [8]	composite z-score [9]	composite z-score [10]	composite z-score [11]	z-score [12]	composite z-score [13]	composite z-score [14]	composite z-score [15]	composite z-score [16]	composite z-score [17]	composite z-score [18]	composite z-score [19]	composite z-score [20]
C=CCC(OC(C)=O)[C@@H]1[C@@H](N(Cc2cccc3ccccc23)C(=O)c2ccc(C)cc2)c2cc(OCCCO)ccc2N1C(=O)c1ccc2ccccc2n1 (stereo not given in full)	0.206	-0.16	0.322	-1.47 (inactive)	0.0635	0.104	0.386	0.29	0.145	0.863	-0.139	-0.614	-0.0457	-0.388	-0.195	-0.147	-0.341	-0.555	0.482	1.46
C=CCNC(=O)[C@@H]1[C@H]2C(=O)O[C@H](c3ccccc3)[C@H](c3ccccc3)N2[C@H](c2ccc(O)cc2)[C@@]12C(=O)Nc1ccc(C#CC3(O)CCCCCC3)cc12	1.1	-0.0065	-0.0122	0.405 (inactive)	0.746	-0.206	0.348	0.196	0.446	-0.195	0.754	-0.608	0.0712	-0.542	-0.0571	-0.127	0.488	-0.499	0.824	-0.243
[N-]=[N+]=NCc1ccccc1[C@H]1OC(c2ccc(OCCCO)cc2)=N[C@@]1(Cc1ccccc1)C(=O)N1CCOCC1	1.25	0.721	0.884	-0.991 (inactive)	1.37	1.33	0.0968	0.808	-0.0244	-0.303	1.06	-2.31	0.335	1.48	0.779	0.186	-0.226	-0.461	1.43	1.28
CCCC=C(CCC)[C@@H](NC(=O)c1ccccc1)c1ccc(C(=O)OC)cc1	0.578	0.374	-0.0902	-1.98 (inactive)	1	0.294	0.891	0.806	0.162	0.613	0.882	-1.32	0.898	-0.271	-0.52	0.732	0.318	1.71	-0.171	0.303
Cc1ccc(S[C@]2(C(=O)NCC(F)(F)F)CC(=O)N(C3CCCCC3)[C@@H]2c2ccc(CO)cc2)cc1	1.58	0.433	0.83	0.113 (inactive)	0.162	-0.374	-0.235	-0.517	-1.09	-0.0076	0.82	-0.759	-0.431	1.26	0.27	-0.1	0.0875	-0.546	-0.163	0.28
CCCCC(=C=CC[C@@H](O)c1cccc(OCCO)c1)CCO	1.36	-0.252	0.254	0.413 (inactive)	0.504	-0.224	-0.556	-0.254	-0.591	0.134	-0.333	-0.165	-0.125	-0.494	0.181	-0.18	0.0121	-0.405	0.297	2.16
